PubChem BioAssay (EPA / NIEHS)
Inconclusive results are not listed. The source made the active and inactive calls. How the source made its calls: active means hit-call score of the fitted dose curve at least 0.9, where 1 is the maximum; inconclusive means response in the unintended direction; inactive means score below 0.9.

Each compound was assayed against Bile acid receptor (Homo sapiens) (UniProt Q96RI1) (assay: OT_FXR_FXRSRC1_1440: Odyssey Thera (OT) 24-hour HEK293T Protein-Complementation Assay for Farnesoid X receptor/SRC-1 Co-activator (AID 2283384)).
Procedure: OT_FXR_FXRSRC1_1440 is a cell-based assay that uses HEK293T, a human kidney cell line, with measurements taken at 24 hours after chemical dosing in a 384-well plate.OT_FXR_FXRSRC1_1440 is one of one assay component(s) measured or calculated from the OT_FXR_FXRSRC1_1440 assay. It is designed to make measurements of protein fragment complementation, a form of binding reporter, as detected with fluorescence intensity signals by Protein-fragment Complementation technology.Data from the assay component OT_FXR_FXRSRC1_1440 was analyzed into 1 assay endpoint. This assay endpoint, OT_FXR_FXRSRC1_1440, was analyzed in the positive analysis fitting direction relative to DMSO as the negative control and baseline of activity. Using a type of binding reporter, measures of receptor for gain-of-signal activity can be used to understand the binding at the pathway-level as they relate to the gene NR1H4. Furthermore, this assay endpoint can be referred to as a primary readout, because the performed assay has only produced 1 assay endpoint. To generalize the intended target to other relatable targets, this assay endpoint is annotated to the nuclear receptor intended target family, where the subfamily is non-steroidal.
Protein-fragment complementation assay, or PCA, is a method for the identification and quantification of protein-protein interactions. In the PCA, the proteins of interest ("bait" and "prey") are each covalently linked to fragments of a third protein (e.g. DHFR, which acts as a "reporter"). Interaction between the bait and the prey proteins brings the fragments of the reporter protein in close proximity to allow them to form a functional reporter protein whose activity can be measured.

Chain of Bile acid receptor (Homo sapiens) (Q96RI1 whole entry, looked up, the tested form may be a part): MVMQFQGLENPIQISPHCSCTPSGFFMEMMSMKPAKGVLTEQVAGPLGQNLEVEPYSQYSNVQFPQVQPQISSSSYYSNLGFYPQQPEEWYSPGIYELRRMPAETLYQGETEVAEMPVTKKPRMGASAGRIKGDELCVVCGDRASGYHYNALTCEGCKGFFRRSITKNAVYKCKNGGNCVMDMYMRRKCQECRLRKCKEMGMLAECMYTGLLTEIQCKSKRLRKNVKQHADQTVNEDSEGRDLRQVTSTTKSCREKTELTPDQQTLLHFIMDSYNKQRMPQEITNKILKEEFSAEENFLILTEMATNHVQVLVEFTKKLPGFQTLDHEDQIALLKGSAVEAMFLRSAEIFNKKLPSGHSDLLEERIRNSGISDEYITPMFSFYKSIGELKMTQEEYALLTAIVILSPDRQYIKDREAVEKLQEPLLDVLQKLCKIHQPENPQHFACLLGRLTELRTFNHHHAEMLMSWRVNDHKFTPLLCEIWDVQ

SMILES	outcome	AC50
CCC(C)(CCCC(C)C)OC(C)=O (stereo unspecified)	inactive	–
CCCCCC(=O)O[C@]1(C(C)=O)CC[C@H]2[C@@H]3CCC4=CC(=O)CC[C@]4(C)[C@H]3CC[C@@]21C	–	11.6 µM (active)
O=C1OC2(c3ccc(O)cc3Oc3cc(O)ccc32)c2ccccc21	–	11.4 µM (active)
c1ccc(Cc2ccccc2)cc1	inactive	–
CC(=O)C1=C(C)[C@@H]2C[C@@]3(C1)[C@H](C)CC[C@H]3C2(C)C	inactive	–
CCCc1ccc(O)cc1	inactive	–
CC(=O)c1ccc2ccccc2c1	inactive	–
CCCCCCCCOS(=O)(=O)O	inactive	–
CCc1cccc(O)c1	inactive	–
CC1COC(=O)O1 (stereo unspecified)	inactive	–
CCC(C)(C)C1CCC(OC)CC1 (stereo unspecified)	inactive	–
OC[C@H]1O[C@@H](O[C@H]2[C@H](O)[C@@H](O)[C@H](O)O[C@@H]2CO)[C@H](O)[C@@H](O)[C@H]1O	inactive	–
CCOCC(C)O (stereo unspecified)	inactive	–
CCCCC/C=C\C=C\C(=O)OCC	–	81 µM (active)
NC(=O)c1cccnc1	inactive	–
CC12CCC(C1)C(C)(C)C2O (stereo unspecified)	inactive	–
CCC(=O)OC(C)(C)C1CC=C(C)CC1 (stereo unspecified)	inactive	–
CC(=O)CC(=O)N(C)C	inactive	–
CC1=CCC(C(C)(C)O)CC1 (stereo unspecified)	inactive	–
COc1ccc2[nH]cc(CCNC(C)=O)c2c1	inactive	–
CC(=O)C1C(=O)C=C(C)OC1=O (stereo unspecified)	inactive	–
